Vif-A3G inh: inhibitors of Vif-APOBEC3G interaction; HeLa A3G-eYFP + Vif (tagged APOBEC3G with the HIV-1 protein that degrades it), YFP fluorescence, overnight; Q9HC16; AID 602310; Potency, µM (titrated, usually from 46.1 µM), for inactives: at the top dose activity, negative = active, most hits filed as inhibitors; actives 0.076% (n = 410,000); also: potency is read from the fitted curve at half-maximal effect; % is scaled to controls: 0 for no effect and ±100 for the full control effect; nearly all actives have a fitted effect of over 60% in size
Target sequence (Q9HC16 whole entry, looked up): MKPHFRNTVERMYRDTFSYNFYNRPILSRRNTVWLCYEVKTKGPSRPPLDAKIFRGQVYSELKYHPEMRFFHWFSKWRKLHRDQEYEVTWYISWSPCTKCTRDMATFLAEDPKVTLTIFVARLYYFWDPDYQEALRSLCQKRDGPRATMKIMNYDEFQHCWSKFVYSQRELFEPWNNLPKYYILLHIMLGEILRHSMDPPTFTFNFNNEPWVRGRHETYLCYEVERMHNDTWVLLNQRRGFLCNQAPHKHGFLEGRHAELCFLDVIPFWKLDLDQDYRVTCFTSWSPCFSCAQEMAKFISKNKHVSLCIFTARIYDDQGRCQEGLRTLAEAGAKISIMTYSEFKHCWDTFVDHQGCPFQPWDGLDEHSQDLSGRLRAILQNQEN
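Read-out is eYFP fluorescence (Ex 488/Em 500-530) from Vif-expressing HeLa A3G-eYFP cells; more signal means A3G escaped Vif-mediated degradation. Cells plated overnight, compound pinned in, incubated overnight at 37 deg C.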
Vif-APOBEC3F blk: inhibitors of Vif-A3F interaction; HeLa A3F-eYFP + Vif (tagged APOBEC3F with the HIV-1 protein that degrades it), YFP fluorescence increase; Potency, µM (doses to about 46.1 µM), for inactives: at the highest dose activity, negative = active; actives 0.2% (n = 390,000); AID 602313; also: potency is read from the fitted curve at half-maximal effect; % of control where 0% means no effect; nearly all actives have a fitted effect of over 65% in size
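HeLa cells stably expressing A3F-eYFP plus Vif, plated and incubated overnight at 37 deg C, then exposed to compounds overnight at 37 deg C. Blocked degradation read as raised yellow fluorescence (Ex 488/Em 500-530).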
Glioma ERSR ind: inducers of ER stress response in human glioma cells; U87-MG GRP78 promoter luciferase reporter, 16 h; actives 0.02% (n = 420,000); Potency, µM, without a hit: at the top dose activation, hits mostly activators; also: potency is read from the fitted curve at half-maximal effect; series mostly up to about 76 µM; % of control where 0% means no effect; nearly all actives have a fitted effect of over 35% in size
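Stably transfected U87-MG glioma cells carrying a GRP78-based luciferase sensor; 16 h compound incubation. Luminescence end-point read 10 min after Bright-Glo addition at room temperature.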
12-LOX inh: inhibitors of human 12S-lipoxygenase ALOX12; actives 1.1% (n = 580,000); Potency, µM (doses to about 108 µM), inactives show top-dose activity change, negative = inhibition, hits mostly inhibitors; purified 12hLO, xylenol orange hydroperoxide absorbance; P18054; also: potency is read from the fitted curve at half-maximal effect; % is scaled to controls: 0 for no effect and ±100 for the full control effect
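Purified human 12hLO (150 nM final) in 25 mM Hepes, 0.01% Triton X-100, pH 7.0 was preincubated 15 min at room temperature with compound. Then 40 uM arachidonic acid was added, 30 min. Hydroperoxide was read by Fe-XO absorbance ratio 573/405 nm.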
TRPML1 blocker: inhibitors of human TRPML1 channel | Q9GZU1 | TRPML1-inducible cells, Ca2+ dye fluorescence, FDSS; active compounds read low; inhibition of EC80 agonist-evoked calcium signal | activity change, negative = inhibition, % (no concentration beside the values) | actives 0.02% (n = 390,000) | AID 624415; in the data active = activity change below about -50%; inconclusive = between about -30% and that limit;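 also: stimulus is agonist 54-4 at its EC80 concentration; % is scaled to controls: 0 for no effect and ±100 for the full control effect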
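Calcium fluorescence in TRPML1-DL cells induced overnight with Tet: a 110 s read after compound pin addition, then a 110 s antagonist read after challenge with 54-4 at 4 uM final (EC80).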
TRPML1 ag: human mucolipin-1 channel agonism; Q9GZU1; TRPML1-expressing cells, Ca2+ dye fluorescence, FDSS; activation, % (test concentration not listed); actives 0.12% (n = 410,000); AID 624414; in the data active = activation above about 50%; inconclusive = mostly about 30% to 49%; also: 0% is about no effect
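TRPML1-DL cells, Tet-induced overnight (~16 h, 37 degrees C), loaded 45-90 min at room temperature with Ca8 no-wash calcium dye plus quencher. FDSS fluorescence: 10 s baseline, compound pin-transfer, 110 s agonist read, then EC80 54-4 (4uM final) and 110 s antagonist read.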
* = called active by the depositor; u = inconclusive; x = not tested or not shown; [ ] = remark or other dose. Only some compounds are listed: those with a hit (about 1.3% of all), similar ones and a draw of the others. Unless noted, calls follow the shape of the dose curve; as a rule, active = well fitted curve in the direction sought with a large enough effect; inconclusive = small, poorly fitted or top-dose-only effect, or another doubt; inactive = no such curve, though single readings can be large; an effect the other way counts as inactive or inconclusive.

SMILES	Vif-A3G inh	Vif-APOBEC3F blk	Glioma ERSR ind	12-LOX inh	TRPML1 blocker	TRPML1 ag
NC1CCc2nn(CC(=O)NCc3ccc4c(c3)OCO4)c(=O)n2CC1 (stereo not drawn)	x	x	x	50µM*	x	x
CC(C)Oc1cccc(C(=O)NC(=S)Nc2cccc(NC(=O)c3ccccc3Cl)c2)c1	-2%	8%	1%	10µM*	-6	1
Fc1ccc(CNc2ccc3nnc(C(F)(F)F)n3n2)cc1	x	x	x	13%	x	x
CO/C=C\C=C/c1nnn(-c2ccc(Cl)cc2)n1	-10%	4%	-1%	35µM*	3	0
COCCNC(=S)N/N=C(\C)c1ccc(Cl)c(Cl)c1	-5%	u	-2%	u	-10	1
CC(C)CNc1nc(-c2ccc3c(c2)CCC(=O)N3)cs1	x	x	x	13µM*	x	x
COc1ccc(N/C=C/c2nc(SC)nnc2C)cc1	-18%	22µM*	-4%	u	15	4
COc1ccc(C2CC(c3ccccc3)Oc3cc(C)cc(C)c32)cc1 (stereo not drawn)	3%	x	-3%	x	-13	1
O=C(CCC[C@H]1NC[C@@H]2CC1CN(Cc1ccccc1)C2)N1CCCC1	x	x	x	11%	x	x
N#Cc1cnc2ccc(Cl)cc2c1Nc1cccc(C(F)(F)F)c1	x	x	x	-65%	x	x
O=C1N=C(N2CCOCC2)S/C1=C/c1ccc(-c2ccc(F)cc2)o1	10%	u	0%	-7%	-4	0
COc1cc(OC)cc(C(=O)NCc2ccc(-c3nc4ncccc4o3)cc2)c1	x	x	x	-12%	x	x
CC(C)(C)c1ccc(NC(=O)CN2C(=O)COc3ccccc32)cc1	x	x	x	-16%	x	x
Cc1cccc(NC(=O)CN2C(=O)N/C(=C\c3cccn3-c3cccc(C(=O)O)c3)C2=O)c1	4%	14%	-2%	45µM*	18	2
COc1cccc(OC)c1C(=O)O	x	x	x	2%[176 µM]	x	x
N#Cc1c(C(F)(F)F)cc(-c2ccccc2)nc1SCc1nc(N)nc(N2CCOCC2)n1	u	11µM*	2%	-20%	7	12
CN1CCN(C(c2ccc(F)cc2)c2ccc3cccnc3c2O)CC1 (stereo not drawn)	0%	-11%	-4%	x	27	5
O=C(COC(=O)Cc1cccs1)Nc1ccccc1	-1%	4%	1%	14%	-5	-1
O=C1/C(=C\c2cccc(O)c2O)SC(=S)N1Cc1ccccc1	-12%	0%	1%	u	16	0
CCn1c(-c2sc(-c3ccccc3)nc2C)n[nH]c1=S	-5%	-12%	1%	45µM*	-10	2
CCOc1ccccc1NC(=O)c1cc(-c2ccco2)nc2ccccc12	x	x	x	11µM*	x	x
N#Cc1nc(-c2ccco2)oc1N1CCN(C(=O)c2ccc(Cl)cc2)CC1	x	x	x	-1%	x	x
CN1CCN(C(=O)c2cccnc2-c2nc3ccccc3s2)CC1	x	x	x	32µM*	x	x
O=C1NC(=O)/C(=C/c2cccc3ccccc23)S1	4%	4%	6%	-104%	-12	0
O=C(CN1C(=O)c2ccccc2S1(=O)=O)NCCSCc1c(F)cccc1Cl	-3%	u	4%	8.9µM*	-14	1
SMILES	Vif-A3G inh	Vif-APOBEC3F blk	Glioma ERSR ind	12-LOX inh	TRPML1 blocker	TRPML1 ag
O=C(/C=C/N(C1CCCCC1)C1CCCCC1)C(F)(F)F	x	x	x	-15%	x	x
CC(C)c1ccc(CNCCCSc2ncccn2)cc1	5%	0%	-2%	25µM*	-2	0
Cc1cccc(C)c1NC(=S)NC(C)CCc1ccccc1 (stereo not drawn)	0%	7.1µM*	-3%	40µM*	14	1
CC(=O)c1cccc(NC(=O)COc2c(C)[nH]ccc2=O)c1	x	x	x	14%	x	x
O=C(Nc1ccc2c(c1)CCC2)c1cc2ncccn2n1	x	x	x	0%	x	x
COC(=O)c1c(-c2cccnc2)csc1NC(=O)c1ccc2c(c1)OCO2	-20%	10µM*	4%	340%	-6	1
Brc1ccccc1-c1nn2c(Cn3cnc4ccccc43)nnc2s1	x	x	x	11µM*	x	x
S=C(NCCc1ccccc1)Nc1ccccn1	0%	-12%	6%	22µM*	0	2
CCCCCC(=O)N1C[C@H](n2cc(COC(=O)c3ccccc3)nn2)[C@@H](O)C[C@@H]1c1ccc(C)cc1	-6%	-13%	-3%	40µM*	3	5
COc1cccc(Nc2nc(-c3cccnc3)cs2)c1	-9%	0%	1%	12%	9	1
Cc1cc(C)n(CC2(Cn3cc(C4CCCNC4)nn3)CC2)n1 (stereo not drawn)	x	x	x	14µM*	x	x
CC1=C(Cc2cc3ccc(=O)oc3cc2O)CC(C)(C)CC1	x	x	x	6.3µM*	x	x
O=C(c1cccc(Cl)c1)N1CCCC(c2nn(-c3ccccc3)c(=O)[nH]2)C1 (stereo not drawn)	x	x	x	4%	x	x
CCOC(=O)c1ccc(NC(=O)c2c(NCc3sccc3C)sc3c2CCCCC3)cc1	-19%	-20%	u	11µM*	-9	0
O=C(NCC1OCCc2ccccc21)c1ccc(Cl)cc1 (stereo not drawn)	x	x	x	12%	x	x
O=C1/C(=C/c2ccncc2)SC(=S)N1Cc1ccccc1	u	12%	u	u	20	0
CC[N+](C)(C(=O)O)/C(=C\c1ccccc1)c1ccnc2ccccc12 (stereo not drawn)	11µM*	x	3%	x	x	u
Cc1ccc(N2C(=O)c3ccccc3C2=O)cc1	0%	-3%	6%	0%	-7	2
CCOC(=O)c1sc(Nc2ccccc2Cl)nc1C	0%	-2%	10%	28µM*	2	0
Cc1cc2cc(NS(=O)(=O)c3ccc(C)c(C)c3)ccc2[nH]1	x	x	x	35µM*	x	x
Cc1cc(C)c(C)c(SCC(=O)Nc2oc(C)c3c(C)n[nH]c(=O)c23)c1C	3%	2%	-4%	25µM*	22	1
